Bioassay records deposited in PubChem BioAssay by National Center for Advancing Translational Sciences (NCATS).
DT40 TDP1 CPT = qHTS for Inhibitors of human tyrosyl-DNA phosphodiesterase 1 (TDP1): qHTS in cells in presence of CPT; chicken DT40 Tdp1-/-;hTDP1 cells + 20 nM CPT, ATP luminescence, 48 h; Potency, µM (doses to about 46.2 µM), for inactives: at the highest dose activity change, negative = growth inhibition, actives largely listed as inhibitors; hit rate 12% among 420,000; AID 686979, 2013; further: potency means the concentration at half of the fitted maximal effect; nearly all actives have a fitted effect of over 55% in size
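Chicken DT40 Tdp1-/- cells complemented with human TDP1, 400 cells/well, exposed to compounds plus 20 nM camptothecin for at least 48 h at 37 C; viability read as ATP content by CellTiter-Glo luminescence.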
ALOX12 inh = Primary qHTS assay for inhibitors of human arachidonate 12S-lipoxygenase (ALOX12): Round 2. Potency, µM (highest dose often 108 µM), for the others: top-dose activity change, negative = inhibition, actives largely listed as inhibitors. purified 12hLO, xylenol orange hydroperoxide absorbance. AID 1671190, 2021. hit rate 1.1% among 580,000; further: potency means the concentration at half of the fitted maximal effect
Target sequence (P18054 whole entry, looked up): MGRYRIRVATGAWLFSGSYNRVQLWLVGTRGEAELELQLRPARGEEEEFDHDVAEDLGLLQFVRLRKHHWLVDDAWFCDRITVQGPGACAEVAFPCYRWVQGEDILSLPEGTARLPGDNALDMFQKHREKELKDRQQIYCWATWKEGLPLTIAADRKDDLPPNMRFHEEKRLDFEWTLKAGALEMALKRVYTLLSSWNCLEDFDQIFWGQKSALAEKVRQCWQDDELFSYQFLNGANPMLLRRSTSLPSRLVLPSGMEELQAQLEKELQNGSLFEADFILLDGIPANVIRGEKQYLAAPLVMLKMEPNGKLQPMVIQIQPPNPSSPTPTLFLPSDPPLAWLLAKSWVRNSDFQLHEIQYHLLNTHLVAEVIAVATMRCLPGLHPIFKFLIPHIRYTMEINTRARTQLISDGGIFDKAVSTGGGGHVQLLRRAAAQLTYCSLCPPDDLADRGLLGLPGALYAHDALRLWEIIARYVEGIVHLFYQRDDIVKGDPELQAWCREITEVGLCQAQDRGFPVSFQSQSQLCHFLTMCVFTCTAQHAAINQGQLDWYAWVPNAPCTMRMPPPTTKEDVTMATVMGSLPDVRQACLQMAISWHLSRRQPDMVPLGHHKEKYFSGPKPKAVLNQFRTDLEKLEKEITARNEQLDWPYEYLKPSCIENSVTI
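Purified human 12hLO (150 nM final) in 25 mM Hepes, 0.01% Triton X-100, pH 7.0 was preincubated 15 min at room temperature with compound. Then 40 uM arachidonic acid was added, 30 min. Hydroperoxide was read by Fe-XO absorbance ratio 573/405 nm.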
HT1080-NT tox = qHTS for induction of synthetic lethality in tumor cells producing 2HG: qHTS for the HT-1080-NT fibrosarcoma cell line; HT-1080-NT fibrosarcoma viability, CellTiter-Glo ATP luminescence, 48 h; Potency, µM (series often up to 46.1 µM), for inactives: at the highest dose activity, negative = less viability, most hits filed as cytotoxic; hit rate 1.6% among 360,000;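 further: NT is the 2HG producing partner of a matched IDH1 knockdown line; potency means the concentration at half of the fitted maximal effect; 0% = DMSO-treated cells and -100% = media-only wells without cells; nearly all actives have a fitted effect of over 55% in size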
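750 cells/well, RPMI + 5% FBS; 2 h settle, compound pin-transfer, 48 h at 37 degrees C. CellTiter-Glo 10 min RT, luminescence. Normalized to DMSO and media-only wells.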
TDP1 cell noCPT = qHTS for Inhibitors of human tyrosyl-DNA phosphodiesterase 1 (TDP1): qHTS in cells in absence of CPT. DT40 Tdp1-/- hTDP1 cells, no CPT, ATP luminescence, 48 h. Potency, µM (highest dose often 46.2 µM), for inactives: top-dose activity change, negative = growth inhibition, hits mostly inhibitors. hit rate 15% among 420,000; further: potency means the concentration at half of the fitted maximal effect; nearly all actives have a fitted effect of over 55% in size
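Luminescent ATP content (CellTiter-Glo) served as the growth readout. Knockout chicken DT40 cells expressing human TDP1 were exposed to compounds without camptothecin for a minimum 48 hr at 37 °C.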
IL1B secr inh = qHTS for Inhibitors of Inflammasome Signaling: IL-1-beta AlphaLISA Primary Screen; THP-1 LPS/ATP IL-1B secretion, AlphaLISA, 16 h; stronger effect = lower value; activity change, % at 57.5 µM; hit rate 4.7% among 360,000; in the data active means activity change below about -50%; inconclusive means mostly about -30% to -49%
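Secreted IL-1B measured by AlphaLISA bead assay after 16 h compound exposure of THP-1 cells; compounds (final up to 57.5 uM) added 1 h before LPS (250 ng/mL) and ATP (1.25 mM) stimulation; lower signal means less secretion.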
HT1080 IDH1KD tx = qHTS for induction of synthetic lethality in tumor cells producing 2HG: qHTS for the HT-1080-IDH1KD cell line. HT-1080 IDH1 knockdown viability, ATP luminescence, 48 h. Potency, µM (series often up to 46.1 µM), without a hit: at the highest dose activity, negative = toxicity, hits mostly cytotoxic. hit rate 2% among 360,000;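 further: potency means the concentration at half of the fitted maximal effect; 0% = DMSO wells and -100% = cell-free medium wells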
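Assay cells: HT-1080 with IDH1 knockdown, 750 per well, RPMI/5% FBS. Exposure: 48 h at 37 °C following 2 h pre-incubation. Read: CellTiter-Glo luminescence; fitted concentration-response, curve class assigned.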
Active calls of the source: *; ? = inconclusive; · = no result given; ! = not confirmed by another sample; [ ] = remark or other dose. This excerpt belongs to a sample that is enriched for hits. Unless noted, the call rests on the fitted dose curve; in most records, active means well fitted curve in the direction sought with a large enough effect; inconclusive means small, poorly fitted or top-dose-only effect, or another doubt; inactive means no such curve, though single readings can be large; an effect the other way counts as inactive or inconclusive. Unless noted, on the % scale 0 is the no-effect control and ±100 the full control effect.

SMILES	DT40 TDP1 CPT	ALOX12 inh	HT1080-NT tox	TDP1 cell noCPT	IL1B secr inh	HT1080 IDH1KD tx
Cc1cccc(C2=NN(c3ccccc3)[C@H](CO)[C@H]2c2ccc(Cl)cc2)c1	?	?	?	?	24.4	?
CCCn1nc(C)cc1CN(C)C(=O)c1ccc2c(c1)C(O)CCCCCN2C (stereo not drawn)	·	49.2%	·	·	·	·
CCOC(=O)c1ccc(N2CN(CCc3ccccc3)CNC2=S)cc1	16.4µM*	44.7µM*	10.1%	?	-10.1	0.5%
CC(=O)c1ccc(S(=O)(=O)N2CCN(c3nc(-c4ccccc4)nc4ccccc34)CC2)cc1	-17.1%	·	·	?	·	·
COc1ccc(NC(=O)Cn2nnc(-c3ccccc3)c2COc2ccc3ccccc3c2)cn1	20.6µM*	12.8%	?	23.1µM*	-10.2	?
Cc1nc2ccccc2c(=O)n1/N=C/c1cn[nH]c1-c1ccccc1	?	1.7%	-9.9%	14.6µM*	-13.7	-9.8%
COc1ccc(CCNC(=O)C2CCN(S(=O)(=O)c3cccc4cccnc34)CC2)cc1OC	16.4µM*	·	0.7%	?	27.6	2.9%
COc1ccc(C)cc1N(C(=O)c1snc(C(N)=O)c1N)C(C(=O)NC1CCCC1)c1ccc(F)cc1 (stereo not drawn)	?	-11.3%	?	16.4µM*	-12.2	-14.6%
Cc1cc(C(=O)OC(C(=O)Nc2ccc(C)c(Cl)c2)c2ccccc2)c(C)o1 (stereo not drawn)	23.1µM*	-21.0%	-19.0%	29.1µM*	-26.0	-18.1%
COc1cccc(C2=CC(c3ccccc3O)NC(C)(C)N2)c1 (stereo not drawn)	12.6µM*	·	·	15.8µM*	·	·
COc1ccc(C(=O)CC(=O)c2ccccc2)cc1	-16.6%	0.0%	-11.7%	?	-13.1	-16.9%
COc1cccc(/C=C(/C#N)C(=O)c2c[nH]c3cccc(C)c23)c1	·	-24.6%	·	·	·	·
Cc1cc(C)c(S(=O)(=O)Nc2cnc3ccccc3c2)c(C)c1	?	15.8µM*!	-19.9%	?	-73.3*	-11.8%
COc1ccc2c(c1)c1c(c(=O)n(-c3ccc(C)cc3)c(=O)n1CC(=O)NCc1ccc(C)cc1)n2C	7.31µM*	0.0%	·	6.51µM*	·	·
Cc1cc(C)cc(NC(=O)CCc2c(C)nn(-c3ccc(N4CCCC4)nn3)c2C)c1	20.6µM*	1.5%	·	25.9µM*	·	·
CCOC(=O)N1CCN(CC(O)COc2ccccc2C(C)C)CC1 (stereo not drawn)	?	?	-0.6%	?	-9.7	-3.1%
Cc1cnc(C(=O)N2CCC(F)(c3nc(-c4ccncc4)no3)CC2)cn1	·	76.8%	·	·	·	·
O=[N+]([O-])c1cnc(NS(=O)(=O)c2ccccc2[N+](=O)[O-])s1	·	39.8µM*	·	·	·	·
CCCCCC1CC(=O)NC1(C(=O)OCC)C(=O)OCC (stereo not drawn)	21.9%	15.5%	-1.4%	-1.6%	-64.0*	2.7%
CN(CC(=O)N1CCc2nc3cc(-c4ccccc4)[nH]n3c(=O)c2C1)S(=O)(=O)c1cccs1	·	40.2%	·	·	·	·
COc1ccc(N2C(=O)CC(c3cc(OC)c(OC)c(OC)c3)CC2=O)cc1	14.6µM*	0.0%	-16.8%	13µM*	34.8	0.8%
COc1cc(OC)c(OC)cc1C=Cc1ccc2ccccc2n1	16.4µM*	?	?	14.6µM*	-19.4	?
Cc1cccc(N2CCN(C(=O)c3noc4c3CCCCC4)CC2)c1C	?	-18.4%	·	-50.7%	·	·
CCN(Cc1ccccc1)S(=O)(=O)c1cc(C(=O)NC2CCCCCC2)ccc1OC	23.1µM*	17.9%	-5.5%	?	-14.7	-0.7%
CC(C)Cn1c(SCC(=O)N2CCCCC2)nc2ccccc2c1=O	?	4.1%	-17.5%	25.9µM*	-1.2	-8.9%
SMILES	DT40 TDP1 CPT	ALOX12 inh	HT1080-NT tox	TDP1 cell noCPT	IL1B secr inh	HT1080 IDH1KD tx
C=CCn1c(-c2ccc(S(=O)(=O)N3CCOCC3)cc2)csc1=Nc1ccccc1	6.51µM*	-23.0%	-12.9%	6.51µM*	?	-17.1%
N#CCc1ccnc2ccccc12	?	-29.4%	-1.1%	-18.8%	-19.7	4.5%
N#C/C(=C/c1ccc(Sc2nc3ccccc3[nH]2)o1)c1ccccc1F	20.6µM*	10.9%	?	16.4µM*	-95.6*	?
O=C1N(CCc2ccccc2)CCOC12CCN(Cc1ccc3cn[nH]c3c1)CC2	·	-0.5%[176 µM]	·	·	·	·
Cc1ccccc1-c1nc2scc(CCNS(=O)(=O)c3ccccc3)n2n1	?	-23.3%	·	?	·	·
COCC1CCCCN1C(=O)c1cc(COc2ccc3ncccc3c2)on1 (stereo not drawn)	1.16µM*	0.2%	1.8%	0.92µM*	17.5	1.3%
O=C(Nc1cccnc1)c1ccccc1-c1ccccc1	?	-5.2%	-0.8%	13.9%	19.3	11.7%
N#C/C(=C\c1cccs1)C(=O)NCc1cccnc1	-6.3%	-12.1%	-4.6%	12.6%	14.5	-1.2%
CCOc1ccc(N2C(=O)/C(=C/c3ccco3)N(C)C2=S)cc1	-27.0%	?	-11.7%	-21.1%	8.0	-17.2%
Cc1cc(C)n(-c2nc(NCCO)c3c4c(sc3n2)CCCC4)n1	?	0.0%	-7.5%	?	-5.2	-9.4%
O=C(COC(=O)c1nc(Cl)c(Cl)c(Cl)c1Cl)c1ccc[nH]1	?	-26.7%	0.7%	?	-102.6*	-0.7%
CCN(CC)c1ccc(/C=C2\SC(=O)N(C(C)C)C2=O)o1	0.92µM*	·	16.4µM*	2.06µM*	-98.8*	7.31µM*
